Compounds with a hit are over-represented: about 17% of the library has one in this group of screens.
DT40 TDP1 CPT: growth inhibition of DT40 Tdp1-/-;hTDP1 cells with camptothecin (screen for TDP1 inhibitors); AID 686979; chicken DT40 Tdp1-/-;hTDP1 cells + 20 nM CPT, ATP luminescence, 48 h; Potency, µM (doses to about 46.2 µM), inactives show at the top dose activity change, negative = growth inhibition, actives largely listed as inhibitors; actives 12% (n = 420,000); further: on the % scale 0 is the no-effect control and ±100 the full control effect; nearly all actives have a fitted effect of over 55% in size
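Chicken DT40 Tdp1-/- cells stably complemented with human TDP1 were seeded at 400 cells/well in medium containing 20 nM camptothecin, exposed to pin-transferred compounds, and grown at 37 °C for at least 48 hr. Viability was read as ATP luminescence.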
DT40 TDP1 no CPT: qHTS for Inhibitors of human tyrosyl-DNA phosphodiesterase 1 (TDP1): qHTS in cells in absence of CPT | actives 15% (n = 420,000) | AID 686978, 2013 | Potency, µM (doses to about 46.2 µM), for inactives: at the highest dose activity change, negative = growth inhibition, hits mostly inhibitors | DT40 Tdp1-/- hTDP1 cells, no CPT, ATP luminescence, 48 h; further: on the % scale 0 is the no-effect control and ±100 the full control effect; nearly all actives have a fitted effect of over 55% in size
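Growth kinetics read by CellTiter-Glo luminescence after ≥48 hr at 37 °C. Cells: DT40 Tdp1-/- stably carrying human TDP1, 400 per well, compound exposure in the absence of CPT (DMSO vehicle).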
S2 tox: cell viability loss in ATXN counter-screen; AID 651635; actives 0.49% (n = 400,000); Potency, µM (doses to about 56.7 µM), most hits filed as cytotoxic; S2 cells (HEK-293 line with an ATXN2-luciferase reporter) viability, CellTiter-Fluor protease fluorescence, 24 h; further: nearly all actives have a fitted effect of over 40% in size
ATXN2 expr inh: reduces ATXN2 reporter expression in HEK-293 cells; actives 0.72% (n = 360,000); AID 1745845; HEK-293 ATXN2-luciferase reporter, luminescence, 24 h; Potency, µM (titrated, usually from 57 µM), for inactives: at the highest dose activity change, negative = inhibition, most hits filed as inhibitors; further: on the % scale 0 is the no-effect control and ±100 the full control effect; nearly all actives have a fitted effect of over 55% in size
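ATXN2-luciferase reporter cells (luciferase flanked by upstream and downstream ATXN2 gene portions) were treated 24 h at 37 °C with compounds at up to 57 uM. SteadyGlo luminescence gave expression; GF-AFC fluorescence gave viability.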
TGFb inhibitor: TGF-b pathway inhibition; AID 588855; HepG2 CAGA-GFP TGF-b/SMAD3 reporter, GFP fluorescence, 18 h; TGF-beta stimulated, 500 pg/mL final; Potency, µM (titrated, usually from 46.1 µM), inactives show at the top dose activity, negative = inhibition, hits mostly inhibitors; actives 1.2% (n = 410,000); further: on the % scale 0 is the no-effect control and ±100 the full control effect; nearly all actives have a fitted effect of over 65% in size
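First, reporter cells (HEPG2 CAGA-GFP) rested 2 h at 37 degrees C. Next, compounds were pinned in and TGF-beta added to 500 pg/mL final. After 18 h, GFP was imaged per cell and summed per well.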
HepG2 viability: counter-screen for TGF-b inhibitors: cytotoxicity in HepG2 cells; HepG2 CAGA-GFP viability, ATP luminescence, 18 h; Potency, µM (top dose mostly 46.1 µM), for the others: top-dose activity change, negative = cytotoxicity, usual class: cytotoxic; actives 0.76% (n = 410,000); AID 588856
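HepG2 CAGA-GFP cells (1000/well, DMEM with 1% FBS) received compound, then TGF-beta at 500 pg/mL final, and were incubated 18 hours at 37 degrees C. Viability was read by CellTiter-Glo luminescence. Media-only wells were set as complete cell-killing and DMSO as no toxicity.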
Numbers without * were called inactive; i = inactive; ? = inconclusive; / = no result shown. The call rests on the fitted dose curve; in most records, active means well fitted curve in the direction sought with a large enough effect; inconclusive means small, poorly fitted or top-dose-only effect, or another doubt; inactive means no such curve, though single readings can be large; an effect the other way counts as inactive or inconclusive. Potency means the concentration at half of the fitted maximal effect.

SMILES	DT40 TDP1 CPT	DT40 TDP1 no CPT	S2 tox	ATXN2 expr inh	TGFb inhibitor	HepG2 viability
COC(=O)c1cc(NC(=O)Cc2ccc(OC)c(OC)c2)cc(C(=O)OC)c1	?	?	i	-4.4%	2.4%	-14.4%
COc1cccc(C2=NC(C)(C)NC(c3ccccc3O)C2)c1 (stereo not drawn)	14.6µM*	18.4µM*	i	29.2%	?	17.8µM*
Cn1c(=O)n(C)c2cc(NS(=O)(=O)c3ccc4c(c3)CCCC4)ccc21	17.8µM*	?	i	26.0%	22.3%	-24.3%
CC1=C(C(=O)N(C(C)C)C(C)C)CC(CC(=O)NC(c2ccccc2)c2ccccc2)C(=O)N1Cc1ccc(F)cc1 (stereo not drawn)	?	?	?	-15.5%	?	0.4%
CCc1nc(SCC(=O)N2CCN(C(=O)c3ccco3)CC2)c2c3c(sc2n1)CCCC3	?	13µM*	i	?	-12.5%	-18.3%
COc1ccc(-c2ccc(C(=O)Nc3cccc(C(C)=O)c3)c3occc23)c(C)c1	11.6µM*	8.2µM*	?	-25.4%	8.5%	-18.1%
Oc1ccc(Cl)c(CN2CCN(c3ncc(Cc4ccccc4)cn3)CC2)c1	?	18.4µM*	/	/	/	/
O=C(O)C1CC=CCC1C(=O)NC1CCCCC1 (stereo not drawn)	-7.2%	-5.8%	i	-8.9%	10.8%	-0.7%
Cc1ccc(S(=O)(=O)N(CC(=O)Nc2cc(C)ccc2C)C(=O)N2CCN(C)CC2)cc1	2.8%	5.3%	?	-6.6%	-9.8%	5.2%
O=c1c(-c2ccco2)[n+]([O-])c2ccccc2n1OCc1c(F)cccc1F	4.7%	?	i	-26.8%	6.5%	6.0%
OC1C2COC(O2)[C@H](O)C1O (stereo partly drawn)	6.0%	-5.8%	/	/	/	/
CC(C)c1c(O)ccc2c1CC[C@H]1C(C)(C)CCC[C@]21C	13µM*	?	?	0.0%	?	-99.9%
CSc1nc(Cl)cc(N2CCOCC2)n1	-4.7%	5.9%	i	21.3%	5.9%	1.1%
CCc1cc2cc(C)ccc2nc1SCC(=O)N1CCN(C(=O)c2ccco2)CC1	13µM*	20.6µM*	i	-2.7%	?	-33.0%
CCN(C[C@H]1N[C@@](Cc2ccccc2)(C(=O)OC)[C@H]2C(=O)N(Cc3ccccc3)C(=O)[C@@H]12)C(C)=O	7.7%	-16.1%	i	3.1%	2.2%	0.7%
COc1ccc(NC(=O)CSC2=Nc3ccccc3N=C(c3ccc(F)cc3)C2)cc1OC	?	?	?	16.4%	?	1.5%
Cc1ccc(N(C(=O)CNC(=O)c2ccco2)C(C(=O)NC2CCCCC2)c2cccnc2)c(C)c1 (stereo not drawn)	-6.6%	-3.6%	i	2.6%	20.1%	-8.4%
CC(C)(C)c1ccc(C(=O)Cn2cnnc2C#N)cc1	20.6µM*	16.4µM*	i	-8.6%	0.5%	-11.7%
CCOc1ccc2ccccc2c1/C=N/NC(=O)CNC(=O)c1ccccc1F	-17.6%	?	i	-16.3%	-0.5%	-32.9%
Cc1ccc2nc(-c3ccccc3)cc(C(=O)N3CCN(c4ccccc4O)CC3)c2c1	?	?	?	14.3%	-3.3%	-7.4%
O=C(Nc1ccc(OC(F)F)cc1)Nc1cccc(C(F)(F)F)c1	3.66µM*	4.61µM*	?	?	?	8.91µM*
O=C1C=C(c2ccc3ccccc3c2)C[C@@H](c2ccc(Cl)cc2)C1	?	?	i	105.9%	?	-10.6%
CCCN(C(=O)c1nc2nc(C)cc(C)n2n1)c1c(N)n(Cc2ccccc2)c(=O)[nH]c1=O	8.0%	0.1%	i	6.2%	14.9%	1.5%
CCn1cc(C(=O)NCC(OC)OC)c(=O)c2cc(S(=O)(=O)N3CCCC3)ccc21	-22.6%	9.1%	i	-0.7%	0.5%	-19.1%
O=C(NCc1ccccc1Cl)c1cnc2sc(N3CCCCC3)nn2c1=O	13µM*	9.2µM*	i	-1.3%	-19.7%	-3.0%
SMILES	DT40 TDP1 CPT	DT40 TDP1 no CPT	S2 tox	ATXN2 expr inh	TGFb inhibitor	HepG2 viability
CC(OC(=O)CN1C(=O)c2ccccc2C1=O)C(=O)NC1CCCC1 (stereo not drawn)	16.9%	5.6%	i	8.2%	-3.0%	-1.8%
CCC(=O)N(CCC(c1ccccc1)c1ccco1)Cc1cccs1 (stereo not drawn)	16.4µM*	20.6µM*	i	-19.0%	?	-8.5%
C[C@@H]1CN(C(=O)c2nc3ccc(Cl)cn3c2CN2CCc3sccc3C2)C[C@H](C)O1	?	-27.9%	i	2.1%	-2.1%	-3.8%
Cc1ccc(S(=O)(=O)N2CCCCC2)cc1NC(=O)CCNC(=O)c1ccc([N+](=O)[O-])cc1	23.1µM*	16.4µM*	?	-9.9%	?	-2.0%
COc1cccc(NC(=O)c2cc(Cl)nnc2Cl)c1	0.517µM*	8.2µM*	?	-59.7%	-10.7%	-30.0%
Cc1cccc2cc(CN(Cc3nnnn3C3CCCC3)C3CCCCC3)c(=O)[nH]c12	20.6µM*	?	i	-17.2%	-1.2%	-3.8%
C[C@H](CCC(=O)O)[C@H]1CC[C@H]2[C@H]3[C@@H](CC[C@]12C)[C@@]1(C)CC[C@@H](O)C[C@H]1C[C@@H]3O	/	/	/	-2.2%	/	/
CCCCNC(=O)C1CCN(C(=O)N2CC(C)Oc3ccc(Cl)cc32)CC1 (stereo not drawn)	?	20.6µM*	/	/	-29.0%	-21.2%
Cc1c(Br)cccc1NC(=O)C1(C)CCN1Cc1ccc(OC(C)C)cc1 (stereo not drawn)	-6.4%	?	i	11.4%	-4.8%	-23.0%
CC1CCCCC1NC(=O)c1ccc(S(=O)(=O)N2CCN(C)CC2)cc1 (stereo not drawn)	1.4%	-16.4%	i	-16.1%	7.1%	-0.3%
CCc1ccccc1NC(=O)CN(c1ccc(OC)cc1OC)S(=O)(=O)c1ccccc1	20.6µM*	?	i	-25.2%	-12.6%	-23.7%
C[C@H](CO)N1C[C@H](C)[C@@H](CN(C)C(=O)Nc2ccc(C(F)(F)F)cc2)Oc2c(cccc2N(C)C)C1=O	?	23.1µM*	?	-17.0%	1.7%	-33.0%
Cc1ccc(C)c(N2CCN(C(=O)c3cn(CC(C)C)c(=O)c4c3c3ccccc3n4C)CC2)c1	?	23.1µM*	i	1.1%	-0.1%	-0.2%
COc1cc(OC)c(-c2cc(C(=O)NCc3ccc(F)cc3)c3c(-c4ccccc4)[nH]nc3n2)cc1OC	?	?	/	?	?	11.2µM*
Oc1cccc(/C=N/Nc2cc(N3CCOCC3)nc(N3CCOCC3)n2)c1	16.4µM*	14.6µM*	i	-2.6%	4.8%	-57.9%
